Assay results from PubChem BioAssay (NCATS).
Values joined by “and” are separate entries in the source; they are usually repeats but may differ in a detail not shown here. Identical values can stand only once. Records with an inconclusive call do not appear. Active and inactive are the calls of the source. Unless noted, calls follow the shape of the dose curve; as a rule, active = well fitted curve in the direction sought with a large enough effect; inconclusive = small, poorly fitted or top-dose-only effect, or another doubt; inactive = no such curve, though single readings can be large; an effect the other way counts as inactive or inconclusive.

Legend:
[1] = Cell Viability - Mesenchymal (AID 546);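 also: cells exposed to compound for 40 hours before reading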
How it was run: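 Human kidney mesenchymal cells from normal renal glomeruli, 1000 cells/well, rested 5 hr at 37 °C, then treated 40 hr at 37 °C in complete medium. Cellular ATP read by CellTiter-Glo luminescence; AC50 from Hill-equation fits.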

[2] = Cellular Toxicity (caspase-3) HepG2 (AID 654);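 also: cells exposed to compound for 16 hours before reading; 0% = DMSO alone and 100% = caspase signal from 100 µM tamoxifen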
How it was run: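 qHTS, HepG2, 1500 cells/well, complete medium; cpd 16 h 37 °C; Caspase-Glo 3/7, 20 min RT; lum. Norm: DMSO vs 100 uM tamoxifen; AC50 Hill fit.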

[3] = Cellular Toxicity (caspase-3) Jurkat (AID 655); conditions: Jurkat caspase-3 activation, luminescence; caspase-3 activation: at 92.2 µM (top of the series), DMSO = 0%, tamoxifen = 100%;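 also: cells exposed to compound for 16 h at 37 °C before reading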
How it was run: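 5000 Jurkat cells/well; compound 16 hr, 37 °C; Caspase-Glo 3/7 added, 20 min RT; luminescence read. Norm: DMSO = 0%, tamoxifen 100 uM = 100%. AC50, Hill model.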

[4] = Cellular Toxicity (caspase-3) SHSY5Y (AID 657)
How it was run: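 qHTS, SH-SY5Y, 1500 cells/well, 5 h pre-incubation 37 °C; compound 16 h 37 °C; Caspase-Glo 3/7 1 h RT; luminescence. Norm.: DMSO = 0, 10 uM staurosporine = 100%. Hill fit → AC50.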

[5] = Cellular Toxicity (caspase-3) Hek293 (AID 664); conditions: HEK293 caspase-3 activation, DMSO = 0%, 100 µM tamoxifen = 100%; at 92.2 µM (top of the series);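 also: cells exposed to compound for 16 h at 37 °C before readout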
How it was run: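 Activation of caspase-3/7 is measured as increased luminescence from cleaved peptide-aminoluciferin substrate in HEK293 cells treated 16 hours at 37 °C. AC50 values come from Hill-equation fits of concentration-response data.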

[6] = Cellular Toxicity (caspase-3) NIH 3T3 (AID 666);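 also: caspase signal read after 16 h compound exposure; 0% = DMSO basal and 100% = 100 µM tamoxifen stimulation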
How it was run: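 Concentration-response qHTS in NIH 3T3 mouse fibroblasts scores caspase-3/7 activation as rising luminescence after 16 hr compound exposure. Signals are scaled between DMSO-only and 100 uM tamoxifen.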

[7] = MultiTox-Fluor Cytotoxicity Assay - LYMP1-001 - Dead Cells (AID 946);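 also: 0% = DMSO and 100% = tetraoctylammonium bromide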
How it was run: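 LYMP1-001 lymphoblastoid cells (2500/well) treated 16 h at 37 C. Dead-cell protease cleavage of bis-AAF-R110 read at Ex/Em 485/520. Normalized to DMSO and 15 uM tetraoctylammonium bromide; AC50 from Hill fits.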

[8] = Cell Viability - LYMP2-009 (AID 968);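 also: 0% = DMSO alone and the full-kill end = tetraoctylammonium bromide at 92 µM; nearly all actives have a fitted effect of over 55% in size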
[9] = Cell Viability - LYMP2-019 (AID 973);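 also: 0% = DMSO alone and full effect = 92 µM tetraoctylammonium bromide; nearly all actives have a fitted effect of over 55% in size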
How it was run: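 Cells plated at 2500/well and allowed 5 hr at 37 C before compound addition. After 24 hr incubation, CellTiter-Glo reagent was added, plates sat 30 min at room temperature, and luminescence was recorded.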

[10] = Cell Viability - LYMP2-023 (AID 975);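 also: cellular ATP measured by luciferase luminescence as viability proxy; plate controls were DMSO only for no effect and 92 µM tetraoctylammonium bromide control for full effect; nearly all actives have a fitted effect of over 55% in size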
How it was run: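 Concentration-dependent drop in intracellular ATP measures acute cytotoxicity in a human lymphoblastoid line treated for 24 hours in complete culture medium. AC50 values are taken from Hill-equation fits of qHTS data.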

[11] = Cell Viability - LYMP2-002 (AID 977);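 also: compound exposure lasted 24 h at 37 °C; plate controls were DMSO only for no effect and 92 µM tetraoctylammonium bromide for full effect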
How it was run: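 Human lymphoblastoid LYMP2-002 cells, 2500 per well, exposed to compounds for 24 h at 37 C in complete medium; viability read as intracellular ATP by CellTiter-Glo luminescence, AC50 from Hill fits.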

[12] = Cell Viability - LYMP2-008 (AID 980); also: % is scaled to controls: 0 for no effect and ±100 for the full control effect; nearly all actives have a fitted effect of over 60% in size
How it was run: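 Acute cytotoxicity is scored as concentration-dependent loss of cellular ATP in a human lymphoblastoid line after 24 hr treatment at 37 C. ATP is quantified by luciferase luminescence.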

[13] = Cell Viability - LYMP2-024 (AID 988);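 also: plate controls were DMSO only for no effect and 92 µM tetraoctylammonium bromide for full effect; nearly all actives have a fitted effect of over 60% in size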
How it was run: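 Acute toxicity is measured as concentration-dependent loss of intracellular ATP in a human lymphoblastoid line treated 24 hours at 37 C. Luciferase luminescence quantifies ATP; AC50 values come from standard Hill-equation modelling.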

[14] = qHTS assay for small molecule activators of the p53 signaling pathway (AID 651743; active = well fitted activation curve with a large enough effect in the signal ratio, not every such curve was filed as active; the % refers to the signal ratio; also: potency is read from the fitted curve at half-maximal effect; as to activation: % of control where 0% means no effect); conditions: HCT-116 p53RE-bla, beta-lactamase FRET ratio, 16 h; activation: hits give high values
How it was run: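 HCT-116 p53RE-bla, 4,000 cells/well; 5 h settle; cpd/DMSO 16 h, 37 C; LiveBLAzer B/G 2 h RT; fluorescence intensity.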

[15] = target: Tumor necrosis factor (Homo sapiens) (UniProt P01375); assay: qHTS assay to identify small molecules that stimulate Tumor Necrosis Factor-alpha (TNF-alpha) secretion (AID 651757; active = well fitted curve in the direction sought with a large enough effect in the signal ratio; the % refers to the signal ratio; also: 0% is about no effect)
How it was run: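 Secreted TNF-alpha from compound-treated THP-1 cells (17 hrs, 37 C) was quantified with a homogeneous time-resolved fluorescence antibody assay.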

[16] = qHTS assay for small molecule agonists of the antioxidant response element (ARE) signaling pathway measured by Nrf2-dependant transcriptional activity (AID 720636; active = well fitted curve in the direction sought with a large enough effect in the repeat runs; an effect the other way counts as inactive or inconclusive;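 also: HepG2 cells with an ARE-driven luciferase reporter; % of control where 0% means no effect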)
How it was run: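 We exposed ARE-luc HepG2 cells, seeded in assay medium with 1% dialyzed FBS and allowed 6 hr to adhere, to test compounds overnight (16 hr, 37 C) before measuring luciferase with ONE-Glo.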

[17] = qHTS assay for small molecule antagonists of the retinoid-related orphan receptor gamma (ROR-gamma) signaling pathway - cell viability counter screen (AID 720652; active = well fitted curve in the direction sought with a large enough effect in the repeat runs; an effect the other way counts as inactive or inconclusive;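 also: CHO reporter cells with doxycycline-induced ROR-gamma expression; compound exposure lasted 16 hr before ATP read; % is scaled to controls: 0 for no effect and ±100 for the full control effect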)
How it was run: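 Cytotoxicity is quantified via intracellular ATP (CellTiter-Glo luminescence) in doxycycline-induced CHO ROR response element-luciferase reporter cells treated with compound for 16 hr at 37 C, 5% CO2.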

[18] = qHTS assay for cell viability of the p53RE-bla HCT-116 cell line (AID 743292); also: % is scaled to controls: 0 for no effect and ±100 for the full control effect; nearly all actives have a fitted effect of over 55% in size
How it was run: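 In this qHTS counter-screen, metabolically competent p53RE-bla HCT-116 cells were counted via their ATP content. Compounds were applied for 16 h at 37 C and luciferase-coupled luminescence was measured.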

[19] = target: Mitogen-activated protein kinase 10 (Mus musculus) (UniProt Q61831); assay: JNK3 AlphaScreen Assay (AID 530; active = well fitted curve in either direction with a large enough effect, not every such curve was filed as active;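 also: kinase came from lysate of stimulated human HepG2 cells; signal reports phosphorylation of biotinylated GST-cJun 1-79 at Ser73 with 10 µM ATP; % is scaled to controls: 0 for no effect and ±100 for the full control effect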)
How it was run: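 qHTS format: compounds tested as titrations against IL-1beta/TNF-alpha-activated HepG2 lysate JNK3 with biotin-GST-cJun substrate and 10 uM ATP at room temperature. Loss of anti-phospho-cJun AlphaScreen signal indicates inhibition.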

[20] = Cellular Toxicity (caspase-3) SK-N-SH (AID 661);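 also: 0% = DMSO basal and 100% = 10 µM staurosporine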
How it was run: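 Caspase 3/7 activation is measured as a luminescence increase from aminoluciferin released by substrate cleavage in SK-N-SH cells after 16 hr compound treatment; values are AC50 from concentration-response curves.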

Sequence of Tumor necrosis factor (Homo sapiens) (P01375 whole entry, looked up): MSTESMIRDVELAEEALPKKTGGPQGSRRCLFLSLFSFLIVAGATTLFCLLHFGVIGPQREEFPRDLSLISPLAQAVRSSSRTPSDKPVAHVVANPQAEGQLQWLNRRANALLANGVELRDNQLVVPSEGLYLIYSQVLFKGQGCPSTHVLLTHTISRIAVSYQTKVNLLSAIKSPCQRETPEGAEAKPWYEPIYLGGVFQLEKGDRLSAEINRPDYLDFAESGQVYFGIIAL

BrCC(Br)C1CCC(Br)C(Br)C1 (stereo unspecified)
inactive: Potency [1] | outcome [2] | caspase-3 activation [3] 3.33% | outcome [4] | caspase-3 activation [5] 6.64% | Potency [6] | outcome [7] | Potency [8] | Potency [9] | Potency [10] | Potency [11] | Potency [12] | Potency [13] | activation [14] -5.49% | outcome [15] | Potency [16] | Potency [17] | Potency [18]

C=CC=O
inactive: Potency [1] | outcome [2] | caspase-3 activation [3] 13.2% | outcome [4] | caspase-3 activation [5] 0.46% | Potency [6] | Potency [8] | Potency [9] | Potency [10] | Potency [11] | Potency [12] | activation [14] -0.485% | outcome [15] | Potency [16] | Potency [17] | Potency [18]

COC(=O)Nc1nc2ccccc2[nH]1
inactive: Potency [19] | Potency [1] | caspase-3 activation [3] 10.9% | Potency [20] | caspase-3 activation [5] -4.59% | Potency [6] | Potency [8] | Potency [9] | Potency [10] | Potency [11] | Potency [13] | outcome [15] | Potency [17]
active: Potency [14] 10 µM and 12.6 µM

Clc1cccc2ccccc12
inactive: Potency [19] | outcome [2] | outcome [4] | Potency [20] | Potency [6] | outcome [7] | Potency [8] | Potency [9] | Potency [10] | Potency [11] | Potency [12] | Potency [13] | outcome [15] | Potency [16] | Potency [17] | Potency [18]

CC(C)(OOC(C)(C)c1ccccc1)c1ccccc1
inactive: outcome [2] | caspase-3 activation [3] -0.0747% | outcome [4] | Potency [20] | caspase-3 activation [5] 4.99% | outcome [7] | Potency [8] | Potency [11] | Potency [12] | Potency [13] | activation [14] -3.14% and -2.07% | outcome [15] | Potency [16] | Potency [17] | Potency [18]

Cc1cc(-c2cc(C)c(N)c(C)c2)cc(C)c1N
inactive: Potency [1] | outcome [2] | caspase-3 activation [3] 1.01% | Potency [20] | caspase-3 activation [5] -0.121% | Potency [6] | outcome [7] | Potency [8] | Potency [9] | Potency [10] | Potency [12] | Potency [13] | activation [14] -3.17% | Potency [16] | Potency [17] | Potency [18]

ClCC(Cl)CCl
inactive: Potency [1] | outcome [2] | caspase-3 activation [3] 1.95% | Potency [20] | caspase-3 activation [5] 1.26% | Potency [6] | Potency [8] | Potency [10] | Potency [11] | Potency [12] | Potency [13] | activation [14] 2.35% and -2.96% | Potency [16] | Potency [17]

N#CCCCCC#N
inactive: Potency [19] | Potency [1] | outcome [2] | caspase-3 activation [3] -0.898% | outcome [4] | Potency [20] | caspase-3 activation [5] 0.323% | Potency [6] | outcome [7] | Potency [8] | Potency [10] | Potency [11] | Potency [12] | Potency [13] | activation [14] -0.437% | outcome [15] | Potency [16] | Potency [18]

ClCC(Cl)Cl
inactive: outcome [2] | caspase-3 activation [3] 0.231% | outcome [4] | Potency [20] | caspase-3 activation [5] -0.541% | Potency [6] | outcome [7] | Potency [8] | Potency [10] | Potency [11] | Potency [13] | activation [14] -0.152% | outcome [15] | Potency [16] | Potency [18]

CC(Cl)(Cl)Cl
inactive: Potency [19] | Potency [1] | outcome [2] | outcome [4] | Potency [20] | caspase-3 activation [5] -1.64% | Potency [6] | outcome [7] | Potency [8] | Potency [9] | Potency [10] | Potency [11] | Potency [12] | Potency [13] | activation [14] -0.56% and -3.67% | outcome [15] | Potency [16] | Potency [18]

ClCCOCOCCCl
inactive: Potency [19] | outcome [2] | caspase-3 activation [3] -0.171% | outcome [4] | Potency [20] | caspase-3 activation [5] -1.31% | Potency [6] | outcome [7] | Potency [8] | Potency [9] | Potency [10] | Potency [11] | Potency [12] | Potency [13] | activation [14] -4.18% | outcome [15] | Potency [16] | Potency [17] | Potency [18]

CSSC
inactive: Potency [19] | outcome [2] | caspase-3 activation [3] -0.115% | caspase-3 activation [5] -3.42% | outcome [7] | Potency [10] | Potency [12] | Potency [13] | activation [14] -1.71% | Potency [16] | Potency [17] | Potency [18]

CC(C)[C@]12CC(=O)[C@H](C)[C@H]1C2
inactive: Potency [19] | Potency [1] | outcome [2] | outcome [4] | Potency [20] | caspase-3 activation [5] -0.456% | Potency [6] | outcome [7] | Potency [8] | Potency [9] | Potency [12] | Potency [13] | outcome [15] | Potency [16] | Potency [17] | Potency [18]

Cc1cc(-c2ccc(N)c(C)c2)ccc1N
inactive: Potency [1] | outcome [2] | caspase-3 activation [3] 1% | outcome [4] | caspase-3 activation [5] -2.85% | Potency [6] | outcome [7] | Potency [8] | Potency [9] | Potency [10] | Potency [11] | Potency [12] | activation [14] -1.87% and -0.84% and 2.36% | Potency [18]
